From PubChem BioAssay AID1159580 (chemical genetic matrix, 2015)
Where “and” joins values, the source holds several entries; their conditions need not be identical. Equal entries are not always repeated. Among all 5,500 compounds or so, about 2,000 (36%) were called active. Not shown: some 18% with an inconclusive outcome. No stated cut-off is given here; in the data, active means normalized growth mostly below about 0.91 (no sharp cut-off); inconclusive means no clear call, values can overlap the other calls; inactive means mostly above about 0.92. Some of the results follow.

Test: chemical genetic growth profiling, strain panel (AID 1159580);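 further: tested at 20 µM; growth read once vehicle control cultures reached saturation at 30 °C; 1 = growth at the plate median or of vehicle wells; lower values mean less growth of the strain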
Conditions: S. cerevisiae deletion strains, growth OD

Measured: normalized growth

OCCN1C[C@@H](O)[C@@H](O)C(O)C1CO (stereo partly specified)
inactive: locus YAL013W, strain DEP1, active compounds read low 1.02 | locus YAL021C, strain ccr4, active compounds read low 0.993 | locus YAL026C, strain drs2, active compounds read low 1.02 | locus YAL030W, strain snc1, active compounds read low 0.999 | locus YBL061C, strain skt5, active compounds read low 1.01 | locus YBR009C, strain hhf1, active compounds read low 1 | locus YBR021W, strain FUR4, active compounds read low 1.01 | locus YBR023C, strain chs3, active compounds read low 1 | locus YBR171W, strain sec66, active compounds read low 1.01 | locus YBR229C, strain ROT2, active compounds read low 1.02 | locus YBR231C, strain swc5, active compounds read low 1.01 | locus YBR279W, strain paf1, active compounds read low 1.01 | locus YCL011C, strain gbp2, active compounds read low 0.996 | locus YCL016C, strain dcc1, active compounds read low 0.993 | locus YCL029C, strain bik1, active compounds read low 1 | locus YCL069W, strain vba3, active compounds read low 0.991 | locus YCR088W, strain abp1, active compounds read low 0.997 | locus YDL005C, strain med2, active compounds read low 1.01 | locus YDL035C, strain GPR1, active compounds read low 1.01 | locus YDL040C, strain nat1, active compounds read low 1 | locus YDL074C, strain BRE1, active compounds read low 1.03 | locus YDL101C, strain DUN1, active compounds read low 1.01 | locus YDL134C, strain PPH21, active compounds read low 1.02 | locus YDL185W, strain tfp1, active compounds read low 0.994 | locus YDL192W, strain arf1, active compounds read low 1 | locus YDR001C, strain nth1, active compounds read low 1 | locus YDR069C, strain doa4, active compounds read low 1.01 | locus YDR101C, strain arx1, active compounds read low 1.01 | locus YDR137W, strain rgp1, active compounds read low 1.01 | locus YDR150W, strain NUM1, active compounds read low 1.02 | locus YDR159W, strain sac3, active compounds read low 1.01 | locus YDR162C, strain NBP2, active compounds read low 1.01 | locus YDR195W, strain ref2 0.992 | locus YDR297W, strain sur2, active compounds read low 1.01 | locus YDR318W, strain mcm21, active compounds read low 1 | locus YDR334W, strain swr1, active compounds read low 1.01 | locus YDR335W, strain msn5, active compounds read low 0.992 | locus YDR388W, active compounds read low 1 | locus YDR392W, strain spt3, active compounds read low 0.989 | locus YDR502C, strain sam2, active compounds read low 1 | locus YEL003W, strain gim4, active compounds read low 1.01 | locus YEL037C, strain rad23, active compounds read low 1 | locus YEL061C, strain CIN8 (second series), active compounds read low 0.989 | locus YEL061C, strain CIN8, active compounds read low 1.02 | locus YER015W, strain faa2, active compounds read low 1.01 | locus YER016W, strain bim1, active compounds read low 0.983 | locus YER110C, active compounds read low 0.993 | locus YER111C, strain swi4, active compounds read low 1.02 | locus YER155C, strain BEM2 (second series), active compounds read low 1.01 | locus YER155C, strain BEM2, active compounds read low 1.01 | locus YER167W, strain BCK2, active compounds read low 1.02 | locus YFR010W, strain ubp6, active compounds read low 1.01 | locus YGL078C, strain dbp3, active compounds read low 1.01 | locus YGL086W, strain mad1, active compounds read low 1 | locus YGL167C, strain pmr1, active compounds read low 1.01 | locus YGL173C, strain kem1, active compounds read low 1.02 | locus YGL227W, strain vid30, active compounds read low 1.01 | locus YGL240W, strain doc1, active compounds read low 1.01 | locus YGL248W, strain PDE1, active compounds read low 1.01 | locus YGL253W, strain hxk2, active compounds read low 1 | locus YGR078C, strain PAC10, active compounds read low 1.04 | locus YGR135W, strain pre9, active compounds read low 1 | locus YGR229C, strain SMI1, active compounds read low 1.02 | locus YGR252W, strain gcn5, active compounds read low 0.969 | locus YHR013C, strain ard1, active compounds read low 0.988 | locus YHR027C, strain rpn1, active compounds read low 1.01 | locus YHR030C, strain SLT2, active compounds read low 1.02 and 1.01 | locus YHR079C, strain IRE1 (second series), active compounds read low 1.01 | locus YHR079C, strain IRE1, active compounds read low 1 | locus YHR094C, strain hxt1, active compounds read low 1.01 | locus YHR129C, strain ARP1, active compounds read low 1.01 | locus YHR142W, strain chs7, active compounds read low 0.984 | locus YHR200W, strain rpn10, active compounds read low 1 | locus YIL066C, strain RNR3, active compounds read low 1.02 | locus YIL073C, strain SPO22, active compounds read low 1.03 | locus YIL125W, strain kgd1, active compounds read low 1 | locus YIR030C, strain dcg1, active compounds read low 1.01 | locus YJL092W, strain hpr5, active compounds read low 1 | locus YJL095W, strain BCK1 (second series), active compounds read low 1.01 | locus YJL095W, strain BCK1, active compounds read low 1.02 and 1.01 | locus YJL115W, strain asf1, active compounds read low 1.02 | locus YJL129C, strain trk1, active compounds read low 0.997 | locus YJL134W, strain LCB3, active compounds read low 1.01 | locus YJL154C, strain vps35, active compounds read low 0.994 | locus YJL164C, strain tpk1, active compounds read low 0.996 | locus YJL166W, strain qcr8, active compounds read low 1.01 | locus YJL168C, strain set2, active compounds read low 1 | locus YJL187C, strain SWE1 (second series), active compounds read low 1.02 | locus YJR043C, strain POL32, active compounds read low 1 | locus YJR066W, strain TOR1, active compounds read low 0.962 | locus YJR075W, strain HOC1, active compounds read low 1.01
